Test results taken from the supplement of paper PMC11732987, “Enantioselective OTUD7B fragment discovery through chemoproteomics screening and high-throughput optimisation” (Communications Chemistry, 2025).

What was measured:
Test in all cases: log2 ratio of Biotin-Ahx-Ub-VS probe labelling (fragment/DMSO); higher = less target engagement (more negative = stronger competition), active = hit call of the paper (q ≤ 0.05, log2 ratio ≤ -1)
Settings in all cases: compound concentration: 200 uM; treatment time: 3 h
USP19 = molecular target: T1, USP19 (UniProt O94966)
T1 sequence (whole entry): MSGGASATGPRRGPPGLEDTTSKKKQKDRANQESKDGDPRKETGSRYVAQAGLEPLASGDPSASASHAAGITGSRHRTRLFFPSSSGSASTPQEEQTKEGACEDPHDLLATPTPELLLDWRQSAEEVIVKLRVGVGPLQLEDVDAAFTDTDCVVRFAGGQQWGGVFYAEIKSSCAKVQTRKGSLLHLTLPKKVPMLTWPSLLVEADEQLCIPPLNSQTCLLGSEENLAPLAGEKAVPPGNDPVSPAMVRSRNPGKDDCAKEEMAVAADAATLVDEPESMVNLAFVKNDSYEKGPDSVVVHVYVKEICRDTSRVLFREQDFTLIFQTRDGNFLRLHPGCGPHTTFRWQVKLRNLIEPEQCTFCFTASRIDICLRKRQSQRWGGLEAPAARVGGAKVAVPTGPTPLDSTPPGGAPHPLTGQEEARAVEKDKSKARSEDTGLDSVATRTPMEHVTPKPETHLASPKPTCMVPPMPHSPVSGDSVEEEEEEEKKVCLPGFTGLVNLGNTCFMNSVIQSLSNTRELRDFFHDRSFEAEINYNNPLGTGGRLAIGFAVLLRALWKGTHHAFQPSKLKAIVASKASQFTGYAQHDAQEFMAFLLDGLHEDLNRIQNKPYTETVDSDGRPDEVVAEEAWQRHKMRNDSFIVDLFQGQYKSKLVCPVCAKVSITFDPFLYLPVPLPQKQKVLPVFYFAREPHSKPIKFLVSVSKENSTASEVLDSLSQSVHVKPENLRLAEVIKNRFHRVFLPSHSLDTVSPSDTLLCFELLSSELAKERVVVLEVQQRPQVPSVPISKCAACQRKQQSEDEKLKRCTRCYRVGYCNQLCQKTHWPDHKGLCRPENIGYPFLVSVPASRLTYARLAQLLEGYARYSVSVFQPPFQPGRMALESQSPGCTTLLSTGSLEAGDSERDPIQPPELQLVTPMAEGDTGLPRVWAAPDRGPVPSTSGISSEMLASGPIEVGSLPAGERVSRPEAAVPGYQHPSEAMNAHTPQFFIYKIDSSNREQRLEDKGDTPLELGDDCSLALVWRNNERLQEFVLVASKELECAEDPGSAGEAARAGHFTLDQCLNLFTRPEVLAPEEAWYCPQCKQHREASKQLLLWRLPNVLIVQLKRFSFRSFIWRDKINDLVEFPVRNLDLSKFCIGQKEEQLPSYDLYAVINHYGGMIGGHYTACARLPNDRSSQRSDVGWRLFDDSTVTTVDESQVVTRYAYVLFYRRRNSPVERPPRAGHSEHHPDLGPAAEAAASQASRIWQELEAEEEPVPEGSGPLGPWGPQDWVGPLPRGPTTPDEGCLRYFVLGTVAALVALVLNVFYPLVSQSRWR
How it was run: (§1)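 Labelled DUBs from HEK293T lysate were NeutrAvidin-enriched, digested with LysC and trypsin, and run by diaPASEF LC-MS/MS. Before that, each 495 µg sample in Tris/CHAPS/IGEPAL buffer with protease inhibitors was treated in triplicate with fragment at 200 µM or vehicle for 3 h, then with Biotin-Ahx-Ub-VS at 0.5 µM final for 1 h. Values are average log2 ratios of fragment over vehicle by unpaired t-test, based on global-median-normalised Spectronaut label-free quantities from proteins with ≥2 unique peptides.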

USP24 = USP24 (UniProt Q9UPU5)
How it was run: as §1

USP25 = molecular target: T2, USP25 (UniProt Q9UHP3)
T2 sequence (whole entry): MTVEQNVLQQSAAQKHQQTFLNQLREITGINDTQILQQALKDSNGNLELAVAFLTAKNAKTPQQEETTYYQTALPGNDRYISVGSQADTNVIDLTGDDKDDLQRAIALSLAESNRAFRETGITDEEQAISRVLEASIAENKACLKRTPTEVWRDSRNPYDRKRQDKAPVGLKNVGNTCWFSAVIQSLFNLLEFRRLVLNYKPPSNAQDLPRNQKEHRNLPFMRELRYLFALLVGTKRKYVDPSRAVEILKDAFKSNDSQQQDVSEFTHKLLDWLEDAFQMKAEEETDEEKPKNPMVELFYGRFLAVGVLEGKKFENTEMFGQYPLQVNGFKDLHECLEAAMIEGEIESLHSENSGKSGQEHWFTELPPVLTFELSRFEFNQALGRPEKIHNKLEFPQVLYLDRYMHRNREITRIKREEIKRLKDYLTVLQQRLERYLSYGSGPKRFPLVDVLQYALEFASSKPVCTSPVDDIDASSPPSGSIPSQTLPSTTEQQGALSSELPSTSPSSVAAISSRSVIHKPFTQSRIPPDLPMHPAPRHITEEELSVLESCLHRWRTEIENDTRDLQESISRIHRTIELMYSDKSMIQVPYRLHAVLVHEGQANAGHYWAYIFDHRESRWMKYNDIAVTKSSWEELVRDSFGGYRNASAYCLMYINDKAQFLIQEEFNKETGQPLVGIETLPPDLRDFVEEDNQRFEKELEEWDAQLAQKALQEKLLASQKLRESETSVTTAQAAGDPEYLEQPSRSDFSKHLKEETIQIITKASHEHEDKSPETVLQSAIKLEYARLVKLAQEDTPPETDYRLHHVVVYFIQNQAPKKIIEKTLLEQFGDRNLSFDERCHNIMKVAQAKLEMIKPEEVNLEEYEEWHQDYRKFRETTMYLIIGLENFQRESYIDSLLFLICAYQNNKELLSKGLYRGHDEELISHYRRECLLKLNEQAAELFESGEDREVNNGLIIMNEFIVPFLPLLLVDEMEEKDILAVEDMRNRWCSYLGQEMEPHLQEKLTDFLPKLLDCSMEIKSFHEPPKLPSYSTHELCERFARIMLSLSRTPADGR
How it was run: as §1

USP28 = molecular target: T3, USP28 (UniProt Q96RU2)
T3 sequence (whole entry): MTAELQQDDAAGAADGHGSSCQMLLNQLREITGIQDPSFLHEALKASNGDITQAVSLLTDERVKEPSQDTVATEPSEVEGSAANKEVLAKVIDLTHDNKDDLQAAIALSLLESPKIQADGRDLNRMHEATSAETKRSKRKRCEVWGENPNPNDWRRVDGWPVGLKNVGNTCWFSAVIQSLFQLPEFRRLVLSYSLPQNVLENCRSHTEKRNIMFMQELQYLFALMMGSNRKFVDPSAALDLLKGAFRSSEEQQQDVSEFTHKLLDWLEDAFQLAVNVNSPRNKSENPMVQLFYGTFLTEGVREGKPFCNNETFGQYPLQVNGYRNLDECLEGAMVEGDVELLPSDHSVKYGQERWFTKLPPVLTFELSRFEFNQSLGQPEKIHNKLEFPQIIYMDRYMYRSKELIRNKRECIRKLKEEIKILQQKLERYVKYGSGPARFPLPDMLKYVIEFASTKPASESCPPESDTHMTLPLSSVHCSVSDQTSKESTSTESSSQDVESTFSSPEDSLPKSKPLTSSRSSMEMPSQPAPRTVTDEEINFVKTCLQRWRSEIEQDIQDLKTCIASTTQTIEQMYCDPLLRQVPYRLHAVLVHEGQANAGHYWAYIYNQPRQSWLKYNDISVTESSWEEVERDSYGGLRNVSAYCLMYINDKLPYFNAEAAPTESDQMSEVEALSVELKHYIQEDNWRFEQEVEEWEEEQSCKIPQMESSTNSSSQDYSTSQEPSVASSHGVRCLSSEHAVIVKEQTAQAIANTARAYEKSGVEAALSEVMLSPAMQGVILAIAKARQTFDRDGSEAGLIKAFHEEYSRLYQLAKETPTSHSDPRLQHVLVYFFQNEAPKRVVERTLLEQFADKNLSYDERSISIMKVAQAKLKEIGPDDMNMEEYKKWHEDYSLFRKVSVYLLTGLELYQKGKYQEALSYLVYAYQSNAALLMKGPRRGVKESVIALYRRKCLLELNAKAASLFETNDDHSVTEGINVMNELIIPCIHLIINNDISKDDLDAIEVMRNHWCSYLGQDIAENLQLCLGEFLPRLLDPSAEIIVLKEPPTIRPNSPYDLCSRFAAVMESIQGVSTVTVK
How it was run: as §1

Measured: log2 ratio of Biotin-Ahx-Ub-VS probe labelling

USP24, sequence (Q9UPU5 whole entry): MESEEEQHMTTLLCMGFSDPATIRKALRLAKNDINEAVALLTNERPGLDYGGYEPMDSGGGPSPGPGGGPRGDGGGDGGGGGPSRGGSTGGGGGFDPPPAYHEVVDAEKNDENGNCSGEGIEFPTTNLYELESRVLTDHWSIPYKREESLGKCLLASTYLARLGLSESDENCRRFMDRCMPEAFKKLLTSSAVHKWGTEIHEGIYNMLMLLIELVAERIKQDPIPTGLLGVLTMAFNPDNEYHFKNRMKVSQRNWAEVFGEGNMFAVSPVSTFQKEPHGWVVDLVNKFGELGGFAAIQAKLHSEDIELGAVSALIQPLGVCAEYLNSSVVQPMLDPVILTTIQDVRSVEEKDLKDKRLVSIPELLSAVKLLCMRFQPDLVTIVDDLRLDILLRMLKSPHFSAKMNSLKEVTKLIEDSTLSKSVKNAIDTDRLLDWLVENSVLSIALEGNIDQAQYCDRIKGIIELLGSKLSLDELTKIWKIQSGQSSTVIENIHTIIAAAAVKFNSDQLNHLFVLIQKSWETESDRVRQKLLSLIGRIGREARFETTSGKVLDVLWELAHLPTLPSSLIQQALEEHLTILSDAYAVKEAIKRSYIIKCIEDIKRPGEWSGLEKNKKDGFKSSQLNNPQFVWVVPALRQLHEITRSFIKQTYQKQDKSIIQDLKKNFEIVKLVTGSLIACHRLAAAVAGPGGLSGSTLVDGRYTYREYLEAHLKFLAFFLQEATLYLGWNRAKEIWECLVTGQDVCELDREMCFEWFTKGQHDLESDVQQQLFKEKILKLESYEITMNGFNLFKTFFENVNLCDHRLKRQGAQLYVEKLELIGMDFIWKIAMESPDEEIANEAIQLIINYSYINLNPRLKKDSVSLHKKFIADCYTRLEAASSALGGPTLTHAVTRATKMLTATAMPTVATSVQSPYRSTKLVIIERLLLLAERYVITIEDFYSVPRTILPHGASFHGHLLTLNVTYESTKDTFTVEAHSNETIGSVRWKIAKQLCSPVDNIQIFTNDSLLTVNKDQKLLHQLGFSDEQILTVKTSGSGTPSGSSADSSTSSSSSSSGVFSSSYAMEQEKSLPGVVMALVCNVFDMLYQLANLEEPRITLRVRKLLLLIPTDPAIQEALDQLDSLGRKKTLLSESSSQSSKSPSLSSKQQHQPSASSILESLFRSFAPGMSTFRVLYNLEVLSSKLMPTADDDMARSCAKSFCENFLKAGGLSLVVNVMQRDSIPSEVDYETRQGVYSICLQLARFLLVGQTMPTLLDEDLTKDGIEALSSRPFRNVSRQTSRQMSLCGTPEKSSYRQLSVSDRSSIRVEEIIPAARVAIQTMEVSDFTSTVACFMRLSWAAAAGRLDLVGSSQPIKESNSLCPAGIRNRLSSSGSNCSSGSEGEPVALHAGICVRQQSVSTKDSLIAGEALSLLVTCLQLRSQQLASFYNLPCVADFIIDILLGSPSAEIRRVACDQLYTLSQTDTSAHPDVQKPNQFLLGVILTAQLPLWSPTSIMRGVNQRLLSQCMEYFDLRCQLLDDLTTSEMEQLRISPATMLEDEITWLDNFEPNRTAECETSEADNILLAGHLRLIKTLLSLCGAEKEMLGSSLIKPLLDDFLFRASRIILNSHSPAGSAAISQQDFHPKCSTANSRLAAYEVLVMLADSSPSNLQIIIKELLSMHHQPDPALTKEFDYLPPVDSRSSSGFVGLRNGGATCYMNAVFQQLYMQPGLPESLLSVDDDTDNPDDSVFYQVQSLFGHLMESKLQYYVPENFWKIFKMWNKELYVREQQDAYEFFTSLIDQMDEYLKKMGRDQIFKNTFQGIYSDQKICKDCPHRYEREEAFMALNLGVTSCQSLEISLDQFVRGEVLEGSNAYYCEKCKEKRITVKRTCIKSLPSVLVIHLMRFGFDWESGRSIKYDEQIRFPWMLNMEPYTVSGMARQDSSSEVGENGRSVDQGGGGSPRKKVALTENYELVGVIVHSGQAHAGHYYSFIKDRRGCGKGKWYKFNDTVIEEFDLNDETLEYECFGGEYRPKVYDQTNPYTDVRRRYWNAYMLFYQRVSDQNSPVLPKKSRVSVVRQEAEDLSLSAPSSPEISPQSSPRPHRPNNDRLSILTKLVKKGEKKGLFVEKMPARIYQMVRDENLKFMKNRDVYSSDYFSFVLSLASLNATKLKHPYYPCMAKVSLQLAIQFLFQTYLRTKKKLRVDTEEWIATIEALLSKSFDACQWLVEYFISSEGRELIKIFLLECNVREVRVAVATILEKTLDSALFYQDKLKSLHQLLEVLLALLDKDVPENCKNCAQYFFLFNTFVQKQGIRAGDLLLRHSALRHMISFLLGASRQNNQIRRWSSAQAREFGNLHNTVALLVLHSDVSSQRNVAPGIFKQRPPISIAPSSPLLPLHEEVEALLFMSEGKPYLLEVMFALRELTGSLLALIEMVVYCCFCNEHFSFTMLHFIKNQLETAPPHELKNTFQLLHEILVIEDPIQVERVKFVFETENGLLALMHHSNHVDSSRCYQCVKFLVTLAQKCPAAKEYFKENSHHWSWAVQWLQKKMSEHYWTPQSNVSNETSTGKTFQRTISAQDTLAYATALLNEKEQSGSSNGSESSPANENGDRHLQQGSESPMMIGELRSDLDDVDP

Cl.O=C(CCl)N1CC(c2ccc(Br)cn2)C1
inactive: USP19 -0.658 | USP24 -0.76 | USP25 -0.491 | USP28 -0.738
